Our source for the growth values is PubChem BioAssay (NCI).

Compounds without any hit were thinned out: in the full panel of roughly 83,000, 20% have a hit.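 96-well plates, one dose, 48 hours. Percent growth reported; active if below 10.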 A number with no mark means an inactive call. Calls of active or inactive are those of the source.

Test systems include NCI-H23 lung; NCI-H226 lung; NCI-H322M lung; HOP-62 NSCLC; NCI-H460 lung; HOP-92 NSCLC; NCI-H522 lung; A549/ATCC NSCLC; 786-0 renal; COLO 205 colon.
Assay in all cases: NCI-60 one-dose screen, 48 h (100 = growth as untreated, 0 = no growth, -100 = all killed)
What all share (conditions): 10 µM unless noted

Regarding `CN(/C(N)=N/N=C/c1c2ccccc2cc2ccccc12)C1CCCCC1`, the growth in the experiment on NCI-H23 lung was 16.1%; in the experiment with NCI-H226 lung, 64.3%; in the experiment with NCI-H322M lung, 73.6%; in the experiment on HOP-62 NSCLC, 75.8%; with NCI-H460 lung it was 43.6%; in the experiment with HOP-92 NSCLC, -5.84% (active). The growth was 40.9% with NCI-H522 lung, 43.4% in the experiment on A549/ATCC NSCLC, 49.5% in the experiment on 786-0 renal and -55.5% (active) in the experiment on COLO 205 colon.

Regarding `c1ccc([P+](c2ccccc2)(c2ccccc2)c2ccc3c4ccc([P+](c5ccccc5)(c5ccccc5)c5ccccc5)c5cccc(c6cccc2c63)c54)cc1`, the growth in the experiment on NCI-H23 lung is 8.37% (active); in the experiment on NCI-H226 lung it was 15.7%; with NCI-H322M lung, 17.8%; with HOP-62 NSCLC, 14.1%; in the experiment with NCI-H460 lung it was 4.26% (active); in the experiment on NCI-H522 lung, 6.86% (active). The growth in the experiment with A549/ATCC NSCLC is 11%; in the experiment on 786-0 renal it was 40.7%.

On to `Nc1ncnc2c1N=C(c1ccc(Br)cc1)CC(c1cccc(Nc3ccnc4cc(C(F)(F)F)ccc34)c1)N2` (configuration not stated), for which the growth was 62.7% in the experiment with NCI-H23 lung; 67.3% with NCI-H226 lung; 95.6% in the experiment on NCI-H322M lung; 60.1% with HOP-62 NSCLC; 59.1% in the experiment on NCI-H460 lung; 74% with NCI-H522 lung. Moreover, the growth was 55.2% in the experiment with A549/ATCC NSCLC and 53.7% with 786-0 renal.

With `NC(=O)c1cc(I)ccc1NC(=O)/C=C/c1ccccc1`, the growth in the experiment with NCI-H23 lung is 9.27% (active); in the experiment with NCI-H226 lung, 56.8%; with NCI-H322M lung it was 33.8%; in the experiment with HOP-62 NSCLC, -35.5% (active); in the experiment on NCI-H460 lung, 1.75% (active); in the experiment on NCI-H522 lung, -18.7% (active). In addition, the growth was 33.7% in the experiment on A549/ATCC NSCLC, 26% in the experiment with 786-0 renal and 15.3% with COLO 205 colon.

As for `CSc1nc2ccccc2cc1/C=[N+](\[O-])c1ccccc1`, the growth is 70% in the experiment with NCI-H23 lung; 73.9% with NCI-H226 lung; 85.7% with NCI-H322M lung; 67.9% in the experiment with HOP-62 NSCLC; 92.1% in the experiment with NCI-H460 lung; 82.4% with NCI-H522 lung. The values for the growth in the experiment on A549/ATCC NSCLC, with 786-0 renal and in the experiment on COLO 205 colon were 97.6%, 74.6% and 103%, respectively.

`COc1ccc(/C=C(\C#N)n2nnc3cc(Cl)ccc32)cc1`: the growth was 8.62% (active) in the experiment with NCI-H23 lung; 12.8% in the experiment with NCI-H226 lung; 6.1% (active) with NCI-H322M lung; 40.8% with HOP-62 NSCLC; 1.99% (active) with NCI-H460 lung; -15.7% (active) in the experiment with NCI-H522 lung. Moreover, the values for the growth in the experiment on A549/ATCC NSCLC and in the experiment with 786-0 renal were 14.4% and -16.7% (active), respectively.

In the case of `COc1cc2cc(NCc3cccc(Cl)c3)nc(C)c2cc1OC`, the growth in the experiment with NCI-H23 lung is 22.6%; in the experiment with NCI-H226 lung, 35.8%; in the experiment with NCI-H322M lung, 37.4%; with HOP-62 NSCLC, 51.4%; in the experiment on NCI-H460 lung, 22.7%; in the experiment on NCI-H522 lung, 18.3%. The values for the growth with A549/ATCC NSCLC, in the experiment with 786-0 renal and with COLO 205 colon were 41.3%, 39.9% and 31.6%, respectively.

Turning to `COc1ccc(/C=N/C2=C(C#N)C(c3ccccc3)c3ccc4ccccc4c3O2)cc1` (configuration not stated), the growth is 29.9% with NCI-H23 lung; 51.5% with NCI-H226 lung; 43.7% in the experiment on NCI-H322M lung; 22% with HOP-62 NSCLC; 8.64% (active) in the experiment on NCI-H460 lung; 41.4% in the experiment on HOP-92 NSCLC. The growth is -7.09% (active) in the experiment on NCI-H522 lung, 16.8% with A549/ATCC NSCLC, 24.4% in the experiment with 786-0 renal and -26.3% (active) with COLO 205 colon.

Consider `COc1cc(OCc2cccc(Br)c2C)cc(OC)c1C=O`, for which the growth in the experiment on NCI-H23 lung is 75.7%; with NCI-H226 lung, 29.3%; with NCI-H322M lung, 92.6%; with HOP-62 NSCLC it was 93.5%; with NCI-H460 lung, 75.8%; in the experiment with HOP-92 NSCLC, 90.6%. For the same compound, the growth in the experiment with NCI-H522 lung is 62%; in the experiment on A549/ATCC NSCLC, 76.5%; with 786-0 renal, 79.4%; with COLO 205 colon, 93.4%.

Turning to `CCOC(=O)c1c(C(=O)c2cn(C)c3ccc(Br)cc23)c(-c2cn(C)c3ccc(Br)cc23)n(NC(=O)OC(C)(C)C)c1C`, the growth in the experiment on NCI-H23 lung was 86.5% [100 µM]; in the experiment with NCI-H226 lung, 89.7% [100 µM]; in the experiment on NCI-H322M lung it was 89.5% [100 µM]; in the experiment with HOP-62 NSCLC, 56.1% [100 µM]; in the experiment with NCI-H460 lung it was 80.5% [100 µM]; in the experiment on NCI-H522 lung, 89.6% [100 µM]. For the same compound, the growth with A549/ATCC NSCLC is 74% [100 µM]; in the experiment on 786-0 renal, 32% [100 µM]; with COLO 205 colon, 98.5% [100 µM].

Take `COc1ccc2c(c1)c(-c1nc(-c3c[nH]c4ccncc34)cs1)cn2C`: the growth is 46.3% with NCI-H23 lung; 48.7% in the experiment with NCI-H226 lung; -31% (active) in the experiment with NCI-H322M lung; -82.7% (active) with HOP-62 NSCLC; -78.2% (active) in the experiment on NCI-H460 lung; -71.3% (active) in the experiment on NCI-H522 lung. For the same compound, the values for the growth in the experiment with A549/ATCC NSCLC, in the experiment with 786-0 renal and in the experiment with COLO 205 colon were -85.9% (active), -91.6% (active) and -81.7% (active), respectively.

Consider `COc1ccc(/C=C/C(=O)c2cccc(OCCCCOc3cccc(C(=O)/C=C/c4ccc(OC)c(OC)c4)c3)c2)cc1OC`, for which the growth in the experiment with NCI-H23 lung was 54.5%; in the experiment with NCI-H226 lung it was 57.5%; in the experiment on NCI-H322M lung, 87.3%; in the experiment with HOP-62 NSCLC, 72.8%; in the experiment with NCI-H460 lung, 80.5%; in the experiment on NCI-H522 lung, 64.4%. The figures for the growth with A549/ATCC NSCLC, in the experiment on 786-0 renal and in the experiment on COLO 205 colon were 78%, 89.8% and 112%, respectively.

Regarding `Cc1cc(C(=O)Nc2ncc(Cc3cccc(C(F)(F)F)c3)s2)c2ccccc2n1`, the growth with NCI-H23 lung is 51.6%; in the experiment on NCI-H226 lung it was 54.4%; in the experiment on NCI-H322M lung, 59.3%; in the experiment with HOP-62 NSCLC, 31.8%; with NCI-H460 lung, 11.3%; in the experiment with NCI-H522 lung, 10.3%. Further, the growth in the experiment on A549/ATCC NSCLC is 24.7%; in the experiment with 786-0 renal, 38%; in the experiment with COLO 205 colon it was 19.2%.
